High-throughput results: PubChem, National Center for Advancing Translational Sciences (NCATS)
Most compounds without a hit are left out; they make up all but 11% or so of the library.
PNC assembly inh: inhibitors of perinucleolar compartment assembly; PC3M PTB-GFP, PNC prevalence imaging, 16 h; hits give low values; activity change (PNC), negative = inhibition, % at 10 µM; 140,000 compounds, 3.1% hits;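 active = readout at or below -70, meaning at least 70% loss of cells showing the perinucleolar compartment, a nuclear body marking cancer cells; inconclusive = readout between -30 and a set limit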
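Read-out is percentage of cells bearing a perinucleolar compartment, from automated 20x imaging of fixed, Hoechst-stained PC3M PTB-GFP cells. Cells were seeded 4 h, then exposed 16 h to compound (23 nl of library stock) in duplicate plates.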
HPGD inh: HPGD (human) dehydrogenase inhibition; P15428; purified HPGD, NADH fluorescence kinetic, PGE2 substrate; Potency, µM, usual class: inhibitors; 150,000 compounds, 4.3% hits; AID 894
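20 nM HPGD preincubated 15 min at room temperature with compound in 50 mM Tris-HCl pH 8, 0.01% Tween 20. Started with 1 mM NAD+ and 30 uM prostaglandin E2; NADH fluorescence (360/450 nm) read 5 times over 30-s intervals, last minus first.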
ALDH1A1 block: ALDH1A1 (human) enzyme inhibition | P00352 | Purified ALDH1A1, NADH fluorescence, propionaldehyde substrate | Potency, µM (series often up to 75.3 µM), actives largely listed as inhibitors | 220,000 compounds, 7.3% hits
Target sequence (P00352 whole entry, looked up): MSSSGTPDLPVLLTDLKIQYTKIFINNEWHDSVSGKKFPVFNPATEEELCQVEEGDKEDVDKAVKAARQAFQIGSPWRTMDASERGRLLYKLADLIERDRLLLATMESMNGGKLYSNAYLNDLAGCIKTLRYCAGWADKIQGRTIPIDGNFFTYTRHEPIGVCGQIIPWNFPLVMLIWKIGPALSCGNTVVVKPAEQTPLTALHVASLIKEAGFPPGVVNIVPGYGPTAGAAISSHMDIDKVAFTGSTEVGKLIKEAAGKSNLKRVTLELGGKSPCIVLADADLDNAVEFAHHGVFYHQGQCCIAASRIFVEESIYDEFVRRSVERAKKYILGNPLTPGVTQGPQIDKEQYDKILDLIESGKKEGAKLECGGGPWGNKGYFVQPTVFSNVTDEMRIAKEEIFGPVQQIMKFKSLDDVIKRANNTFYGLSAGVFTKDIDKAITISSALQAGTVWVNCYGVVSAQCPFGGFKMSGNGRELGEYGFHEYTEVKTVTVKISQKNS
Each line names hits and unclear results; the compound was inactive in the other large screens. Unless noted, calls come from the whole dose curve; as a rule, active = well fitted inhibition curve with a large enough effect (not every such curve was filed as active); inconclusive = small, poorly fitted or top-dose-only effect, or another doubt; inactive = no such curve, though single readings can be large or run the other way.

Cc1ccc(C(=O)n2ncn(C)c2=S)cc1	ALDH1A1 block 6.3µM (no result: PNC assembly inh, HPGD inh)
COc1ccc(-n2c(=O)cc(N3CCN(c4ccccc4F)CC3)[nH]c2=O)cc1	PNC assembly inh inconclusive, ALDH1A1 block 4µM
O=C(O)C/C(=C\c1ccco1)C(=O)O	none (no result: PNC assembly inh)
Cc1ccccc1NC(=S)N(Cc1ccco1)C(C)c1ccccn1 (configuration not stated)	none (no result: PNC assembly inh, HPGD inh)
O=C(N/N=C/c1c[nH]c2ccccc12)c1cc(-c2ccc(-c3ccccc3)cc2)n[nH]1	HPGD inh inconclusive
O=C(NCC1CCCO1)c1ccc(N2CCCCC2)nc1 (configuration not stated)	HPGD inh 14.1µM, ALDH1A1 block inconclusive
COC(=O)C1=C(C(=O)OC)[C@@H]2N(C)c3ccccc3[C@@]23C[C@@H](CO)N=C3N1	none (no result: PNC assembly inh)
CCCNC(=O)NC(=O)CSc1cccc(C(F)(F)F)c1	none (no result: PNC assembly inh, HPGD inh)
CCN1C(=O)/C(=C/c2c(C)nn(C)c2C)SC1=S	PNC assembly inh inconclusive, ALDH1A1 block 1.41µM
Cc1ccc2nc(/C(C#N)=C/c3ccc(-c4cccc([N+](=O)[O-])c4)o3)[nH]c2c1	PNC assembly inh inconclusive, HPGD inh 25µM, ALDH1A1 block inconclusive
Cn1c(=O)c2c(nc(CN3CCN(C(=O)c4ccco4)CC3)n2CCc2ccccc2)n(C)c1=O	PNC assembly inh inconclusive, ALDH1A1 block 13µM
Cn1nc(C(=O)NCc2cccnc2)c2ccccc2c1=O	none
O=C(Nc1ccccc1OC(=O)c1ccc(Cl)cc1)c1ccc(Cl)cc1	PNC assembly inh -94.2
COC(=O)CNC(=O)[C@@]1(C)C=C[C@@H](Cc2ccccc2)N1C(=O)OC	ALDH1A1 block inconclusive (no result: PNC assembly inh)
O=C(CCl)Nc1ccccc1C(=O)NCc1ccccc1	none (no result: PNC assembly inh, HPGD inh)
O=C(COC(=O)[C@H](Cc1ccccc1)NC(=O)c1cccs1)NC1CC1	ALDH1A1 block inconclusive
Cc1cccc2sc(NC(=O)C3CCN(S(=O)(=O)c4cc([N+](=O)[O-])ccc4Cl)CC3)nc12	ALDH1A1 block 7.1µM
CC1CCCN(c2nc3c(c(=O)[nH]c(=O)n3C)n2CCSc2nc3ccccc3o2)C1 (configuration not stated)	none
COc1ccc(N(C(C)=O)c2nc(C)cc(C)c2C#N)c(OC)c1	none (no result: PNC assembly inh, HPGD inh)
CN1CCN(Cc2nc3ccccc3c(=O)n2Cc2nc(-c3ccc([N+](=O)[O-])cc3)cs2)CC1	PNC assembly inh inconclusive, ALDH1A1 block 13µM (no result: HPGD inh)
CCC(C)(C)n1nnnc1C(c1ccc2ncccc2c1)N1CCCC(C)C1 (configuration not stated)	none
O=C(CSc1ccc(-c2cccnc2)nn1)N1CCCC1	none (no result: PNC assembly inh, HPGD inh)
Oc1ccc(/C=N/NC(=S)NCC2CCCO2)cc1 (configuration not stated)	none
Cc1ccc(NC(=O)CCC(=O)NNC(=O)c2ccccc2)c(C)c1	none (no result: PNC assembly inh, HPGD inh)
CCC(=O)OCC(=O)[C@@]1(OC(=O)CC)[C@@H](C)C[C@H]2[C@@H]3CCC4=CC(=O)C=C[C@]4(C)[C@@]3(F)[C@@H](O)C[C@@]21C	none (no result: PNC assembly inh)
CC(C)CCn1c(O)c(N=NC(=O)Cn2ccc(C(F)(F)F)n2)c2ccccc21	none
O=CNCCCc1nc2ccccc2n1Cc1ccccc1	PNC assembly inh inconclusive, ALDH1A1 block 22µM
Nc1c(C(=O)Nc2ccccc2)sc2nc3c(c(-c4ccco4)c12)CCC3	none
CC(C)NC(=O)CC(=O)N/N=C/c1ccc(Br)cc1	none
COc1ccc(NC(=O)c2ccc(-c3ccccc3C(F)(F)F)o2)cc1	PNC assembly inh -100.2
CCOC(=O)CNC(=O)c1ccc(OCC(F)(F)F)cc1	none (no result: PNC assembly inh, HPGD inh)
CC(C)C=O	none (no result: PNC assembly inh)
O=C(NNc1cccc(Cl)n1)Nc1ccccc1	ALDH1A1 block inconclusive
COc1ccc(-c2n[nH]c(=S)n2-c2ccc3c(c2)OCCO3)cc1OC	none (no result: PNC assembly inh, HPGD inh)
CN(C)CCCN(C(=O)c1sc2ccccc2c1Cl)c1nc2ccc(F)cc2s1	PNC assembly inh -94.3
O=C(COC(=O)c1ccc([N+](=O)[O-])o1)Nc1cccc(S(=O)(=O)N2CCCCC2)c1	ALDH1A1 block 11.2µM (no result: PNC assembly inh, HPGD inh)
CCc1ccc(OCC(=O)N/N=C(\C)c2ccc(-n3ccnc3)cc2)cc1	none (no result: HPGD inh)
CN=c1scc(C)n1/N=C/c1ccc(O)c(O)c1O	HPGD inh 7.08µM, ALDH1A1 block 3.16µM
COc1ccccc1N=C1SCC(=O)N1c1ccccc1OC	HPGD inh inconclusive, ALDH1A1 block 20µM
N#Cc1cc2c(OCC(O)CN3CCN(C(c4ccccc4)c4ccccc4)CC3)cccc2[nH]1 (configuration not stated)	none (no result: PNC assembly inh, HPGD inh)
O=C(N/N=C/c1ccc(N2CCOCC2)o1)c1cccc([N+](=O)[O-])c1	ALDH1A1 block 18µM
O=C(CN(Cc1ccc(Cl)c(Cl)c1)S(=O)(=O)c1ccccc1)N/N=C\c1ccc2c(c1)OCO2	HPGD inh inconclusive
O=C(Cc1ccccc1)Nc1nc2ccc(Cl)cc2c2nc(-c3ccco3)nn12	HPGD inh inconclusive (no result: PNC assembly inh)
